Data on 99 compounds can be found in ChEMBL document CHEMBL3988442, “University of Dundee, Small-Polar-MMV Screening Library” (2021).

In all, about 48,000 compounds went through this assay and about 13,000 (27%) showed an effect of 50% or more. The list shows a part of the results.

For this test, the system named is Wolbachia pipientis. Put plainly: Anti-Wolbachia Cell-Based Screen. Type of test: functional. More on the design: scale not given: in the data most compounds retested in dose-response had high values. The following applies: 5 µM.
With `Cc1cccc(C(=O)NCC(O)c2ccc(F)cc2F)c1` (centres undefined), the “Percent Effect” value is 14.48%.

On to `COc1ccc(F)cc1C(=O)N1CCC2(CCC(=O)N(C(C)C)C2)CC1`, for which the “Percent Effect” value is on record as -13.7%.

`COC(=O)[C@@H]1CN(C(=O)NC(C)C)CCN1S(=O)(=O)c1ccccc1`: the “Percent Effect” value is -0.3484%.

For the compound `Cc1cc(-c2ccncc2)ccc1OCC(N)=O`, the “Percent Effect” value worked out at -1.496%.

`COCCOCC(=O)Nc1cc(C)ccc1F`: the “Percent Effect” value worked out at 111.1%.

As for `O=C1OCCN1c1cccc(CNCc2cc(F)ccc2F)c1`, the “Percent Effect” value is on record as 6.854%.

For `CCOC(=O)C(C)NC(=O)CCSc1ccc(F)cc1` (centres undefined), the “Percent Effect” value was 5.779%.

On to `Cc1csc(CNC(=O)NCC(O)c2cccc(Cl)c2)n1` (centres undefined), for which the “Percent Effect” value was -23.66%.

Regarding `CCn1c(C2CCN(C(=O)c3cc(CC(C)C)no3)CC2)nn(C)c1=O`, the “Percent Effect” value is 80.93%.

`CCN(CC)c1ccc(NS(=O)(=O)c2cncc(F)c2)cn1`: the “Percent Effect” value is recorded as -6.269%.

Take `CCOCc1nc(N2CCCC2)sc1C(=O)NCCC(=O)OCC`: the “Percent Effect” value was determined as 118%.

As to `Cc1nccn1CCCN1CCCC(c2ccccc2)C1` (centres undefined), the “Percent Effect” value stood at 96.96%.

With `c1ccc(CN2CCN(Cc3cnc(C4CCCCO4)nc3)CC2)cc1` (centres undefined), the “Percent Effect” value came out at 181.4%.

Turning to `CC(C)OCc1ncn2c1CN(Cc1cnn(C)c1)CCC2.O=C(O)C(F)(F)F`, the “Percent Effect” value is given as -6.941%.

On to `CN1CCOC(C(=O)N2CCCC(C)(C)CC2)C1` (centres undefined), for which the “Percent Effect” value was -5.11%.

As for `Cc1nn(C)c(Cl)c1C1CCCN1C(=O)c1cc(Cl)c[nH]1` (centres undefined), the “Percent Effect” value was 15.12%.

Take `COc1cccc(CN(C)Cc2ccc(C#N)cc2)c1OC`: the “Percent Effect” value was found to be -1.171%.

`CCC(=O)c1ccc(OCC(=O)N2CCNCC2C(=O)NC2CC2)cc1` (centres undefined): the “Percent Effect” value was -8.081%.

As for `Cn1cnc2c1CCN(Cc1cccc(C(N)=O)c1)C2`, the “Percent Effect” value was -6.228%.

For the compound `O=C(c1ccsc1)N1C[C@H](N2CCOCC2)[C@@H]2OCCC[C@@H]21`, the “Percent Effect” value is given as 0.7214%.

Turning to `CC1CCCCN1C(=O)c1ccc2c(c1)OCCCO2` (centres undefined), the “Percent Effect” value is recorded as -1.264%.

For `CN(Cc1ccsc1)C(=O)c1ccc(S(=O)(=O)NC(C)(C)C)cc1`, the “Percent Effect” value is on record as 98.59%.

Turning to `Cn1cc(C(=O)N[C@@H]2CN(Cc3cccs3)[C@@H]3CCCO[C@@H]32)cn1.O=C(O)C(F)(F)F`, the “Percent Effect” value is reported as -10.01%.

Consider `O=c1ccc(-n2cccn2)nn1CCNS(=O)(=O)c1ccc(F)c(Cl)c1`, for which the “Percent Effect” value was found to be 8.551%.

For the compound `CCS(=O)(=O)N1CCc2onc(COc3ccccn3)c2C1.O=C(O)C(F)(F)F`, the “Percent Effect” value was -3.121%.

With `O=C(COc1cccc(F)c1)N1C[C@@H](CN2CCCC2)C[C@H](CO)C1`, the “Percent Effect” value is on record as -0.02776%.

Turning to `C[C@@H]1CN(C(=O)c2ccc(Br)cc2F)CC(C(N)=O)O1` (some centres undefined), the “Percent Effect” value is listed as -4.259%.

With `CN(C)C(=O)N1CC2(CCOCC2)c2cc(NC(=O)CCO)ccc21`, the “Percent Effect” value is given as -8.643%.

For the compound `CCn1nc(C)c(CNC(=O)c2cn(CC3CCCO3)nn2)c1C` (centres undefined), the “Percent Effect” value stood at 113.5%.

As for `Cc1csc2c(C3CCCN(C(=O)CCCn4cncn4)C3)nc(C)n12` (centres undefined), the “Percent Effect” value stood at 105.3%.

Turning to `c1cc(CNCc2ccnc(N3CCCCC3)c2)c2c(c1)OCCCO2`, the “Percent Effect” value is listed as -27.55%.

As to `Cc1cccc(-c2nc(C)nn2CN2CCC3(CC2)OCCO3)c1`, the “Percent Effect” value was 0.3778%.

As for `Cc1cnc(C(=O)N2CCN(C(=O)C(C)C)[C@@H]3CS(=O)(=O)C[C@@H]32)cn1`, the “Percent Effect” value is -9.288%.

Consider `Cc1noc(C)c1CNC(=O)Nc1ccc(N2CCSCC2)cc1`, for which the “Percent Effect” value turned out to be 101.4%.

In the case of `Cc1ccnc(NC(=O)CSCc2cccnc2)c1`, the “Percent Effect” value was -2.126%.

Consider `O=C(O)C1(Cc2ccc(F)cc2F)CCCN(Cc2ccncc2)C1` (centres undefined), for which the “Percent Effect” value came out at 1.95%.

Take `Cc1nc(C)n(CC2CN(Cc3nccs3)Cc3nccn3C2)n1.O=C(O)C(F)(F)F` (centres undefined): the “Percent Effect” value was -6.636%.

With `Cc1ccccc1CSc1nc(N)cc(N2C[C@H](O)[C@@H](N(C)C)C2)n1`, the “Percent Effect” value is -0.3306%.

For `CNC(=O)[C@@H]1C[C@H](N)CN1S(=O)(=O)c1cc(C)c(Cl)cc1C`, the “Percent Effect” value is 4.211%.

Regarding `CCN1CC2(CC1=O)CN(C(=O)NC(C)C)CCN(C(=O)C(C)C)C2` (centres undefined), the “Percent Effect” value is recorded as 117.3%.

Consider `c1cnnc(-c2noc(COCC3CCCO3)n2)c1` (centres undefined), for which the “Percent Effect” value is recorded as -7.3%.

On to `O=C(c1cscn1)N1CCC2(COc3ncccc3S(=O)(=O)N2)C1` (centres undefined), for which the “Percent Effect” value worked out at 87.78%.

With `CS(=O)(=O)NC[C@]12COC[C@H]1CN(C(=O)C1CCSCC1)C2`, the “Percent Effect” value is 57.64%.

Turning to `CC(C)N(C)S(=O)(=O)NCc1cccnc1N(C)C`, the “Percent Effect” value is 34.56%.

For the compound `CCCNC(=O)NC(=O)CNC(C)(C)c1ccc2c(c1)OCCO2`, the “Percent Effect” value came out at 109.8%.

For the compound `CN(C)C(=O)[C@@H]1C[C@H]2OCC[C@H]2N(CCOc2ccc(Cl)cc2)C1.O=C(O)C(F)(F)F`, the “Percent Effect” value is 2.849%.

In the case of `CN1CCN(C(=O)[C@H]2CC[C@@H]3[C@@H](CCN3Cc3ccsc3)O2)CC1.O=C(O)C(F)(F)F.O=C(O)C(F)(F)F`, the “Percent Effect” value is reported as -13.28%.

Consider `COC[C@@]12CC[C@@H](N3CCOCC3)C[C@H]1CCN(c1ncccc1F)C2`, for which the “Percent Effect” value is given as -2.051%.

Consider `Cc1cc(-c2cc(C3CCOC3)c(C#N)c(N)n2)ccc1Cl` (centres undefined), for which the “Percent Effect” value is given as 25.02%.

Consider `Cc1ccc(OCCCNC(=O)C(C)Sc2nncn2C)cc1` (centres undefined), for which the “Percent Effect” value amounted to -12.11%.

With `COCCC1(CNC(=O)NCC2CCCN(C)C2)CCCC1` (centres undefined), the “Percent Effect” value was 2.707%.

Take `COc1ccnc(CNc2nc(C)nc3ccsc23)c1`: the “Percent Effect” value is -33.44%.

With `Cc1cc(CNC(=O)N2CCc3ccccc32)on1`, the “Percent Effect” value is 8.57%.

As to `COc1ccc2c(c1)CN(C)C(=O)CCN2CC(O)C(C)(C)C` (centres undefined), the “Percent Effect” value is 100.8%.

For `Cn1nc(C#N)c2c1CN(C(=O)c1ccsc1)CCC2`, the “Percent Effect” value is given as -3.731%.

Regarding `COCC(=O)N1CCC2(CCC2NC(=O)c2ccn(C)c2)CC1` (centres undefined), the “Percent Effect” value worked out at -13.3%.

Take `COc1ccccc1C(C)(C)NCc1ccco1`: the “Percent Effect” value was -0.6951%.

Turning to `CCOc1ccc(C(=O)N2CCC(Oc3ccccc3)(C(=O)O)CC2)o1`, the “Percent Effect” value is recorded as -0.9818%.

`COC(=O)CC1CCN(C(=O)c2ccccc2-n2nnnc2C)CC1`: the “Percent Effect” value amounted to 87.7%.

Consider `CN(C)CC(=O)N1Cc2cc(N(C)C)ccc2C1c1cnco1` (centres undefined), for which the “Percent Effect” value is on record as -12.83%.

As for `CN1CCN(C(=O)N2CCC3(CCCN(C4CCOCC4)C3=O)C2)CC1` (centres undefined), the “Percent Effect” value is on record as 106.4%.

Consider `Cc1ccc(C(=O)N2CCSCC2)cc1NC(=O)NCCO`, for which the “Percent Effect” value is -7.623%.

On to `O=C(COC[C@@]12CCC[C@@H]1CN(C1CCC1)C2)N1CCCC1.O=C(O)C(F)(F)F`, for which the “Percent Effect” value is recorded as 106.1%.

In the case of `Cc1cc(CNC(=O)C2CCCCN2C(=O)OC(C)(C)C)no1` (centres undefined), the “Percent Effect” value is 8.299%.

For `COCCN1C[C@@H]2CN(C(=O)CC3CC3)C[C@@H]2C1=O`, the “Percent Effect” value is given as 3.353%.

As for `NS(=O)(=O)c1cnc(NCC2(c3cccc(F)c3)CCOCC2)s1`, the “Percent Effect” value was -14.69%.

As to `Cc1cc(F)c2c(c1)CCCN2Cc1nc2c(cnn2C)c(=O)[nH]1`, the “Percent Effect” value is reported as -12.02%.

As for `COc1c(C)cnc(CN2CCC(C(=O)N(C)C)CC2)c1C`, the “Percent Effect” value is listed as 2.904%.

For `O=C(NCc1nncn1C1CC1)C1(c2cccc(F)c2)CCOCC1`, the “Percent Effect” value is reported as 0.3927%.

In the case of `CCN1CCC(=O)N(C)Cc2cc(F)ccc21`, the “Percent Effect” value is listed as 110.2%.

For the compound `CCN(CC)C(=O)CNS(=O)(=O)c1cc(Br)ccc1F`, the “Percent Effect” value is given as 7.808%.

For `CO[C@H]1CC[C@H]2[C@H]1OCCN2C(=O)c1nn(C)c2ccccc12`, the “Percent Effect” value is listed as 119%.

Turning to `Cc1c(C(=O)N(CCN(C)C)Cc2ccccn2)oc2ccccc12`, the “Percent Effect” value is -10.28%.

On to `COc1cccc(OC)c1C(=O)N1CCN(c2ccccc2F)CC1`, for which the “Percent Effect” value stood at -1.098%.

For `Cn1cc(C(=O)Nc2ccc(CC(=O)NCC(F)(F)F)cc2)nn1`, the “Percent Effect” value worked out at -7.927%.

With `CC(C)C(C(=O)NCc1ccccc1-n1cccn1)N(C)C` (centres undefined), the “Percent Effect” value is recorded as -20.85%.

As for `C=C(C)COc1cccc(CN(C)C(C)c2nccs2)c1` (centres undefined), the “Percent Effect” value was 12.61%.

On to `COCC(=O)N1CC(C(=O)NCC2CC2)C2(CCOCC2)C1` (centres undefined), for which the “Percent Effect” value is on record as 104.6%.

As for `Cc1ccccc1[C@@H]1CN(C(=O)c2ccc3[nH]nnc3c2)C[C@H]1C(=O)O`, the “Percent Effect” value is given as 1.706%.

Turning to `CC(=O)N[C@@H]1CN(C(=O)c2cc3sccc3[nH]2)C[C@H]1c1ccc(C)o1`, the “Percent Effect” value is 26.08%.

On to `O=C(COC[C@@]12CCC[C@@H]1CN(C1CCCC1)C2)N1CCCC1.O=C(O)C(F)(F)F`, for which the “Percent Effect” value came to 93.22%.

As to `COc1cccc(CC(=O)N2CC[C@H]3[C@@H]2CCC(=O)N3C)c1`, the “Percent Effect” value is recorded as -18.88%.

Turning to `COc1ncnc2c1CCN(Cc1cccs1)CC2.O=C(O)C(F)(F)F`, the “Percent Effect” value turned out to be -7.322%.

As to `CCN1CCCC1CNCc1cc2cc(OC)ccc2[nH]c1=O` (centres undefined), the “Percent Effect” value came out at 59.94%.

Take `Cc1ccc(N2CCCN(C(=O)c3c(C)oc(C)c3C)CC2)nn1`: the “Percent Effect” value amounted to 8.16%.

Turning to `Cc1nnc(N2CCC(NS(C)(=O)=O)CC2)c(C#N)c1C`, the “Percent Effect” value turned out to be 4.066%.

For the compound `Cc1cc(C)nc(Nc2cccc(C3CCCN(C)C3)n2)n1.O=CO` (centres undefined), the “Percent Effect” value was -4.261%.

For the compound `Cc1sc(NC(=O)CN(C)S(C)(=O)=O)c(C#N)c1C`, the “Percent Effect” value came out at 5.3%.

As to `Cn1cc(Br)c(=O)c(NS(=O)(=O)c2ccc(F)cc2)c1`, the “Percent Effect” value came to -3.18%.

Take `CCc1ccccc1C(=O)N1CCCC1CC(=O)c1cnn(C)c1` (centres undefined): the “Percent Effect” value was 88.86%.

As to `COCCCN1C(=O)CC[C@H]2CN(c3nc4ccccc4s3)CC[C@H]21`, the “Percent Effect” value is -8.201%.

As to `CN(C)CCN(C)C(=O)Nc1cc(F)cc(N2CCCC2)c1`, the “Percent Effect” value is reported as 23.94%.

Consider `COc1cc(CNc2nc3c(c(=O)[nH]2)CCNC3)cc(OC)c1OC`, for which the “Percent Effect” value was -8.828%.

On to `CC(=O)c1cccc(C(=O)N2C[C@@H](CN3CCCCCC3)[C@@H](CO)C2)c1`, for which the “Percent Effect” value is -7.849%.

For the compound `O=C(O)C(F)(F)F.O=C([C@H]1CC[C@@H]2[C@@H](CCN2Cc2ccc(F)cc2)O1)N1CCCO1`, the “Percent Effect” value is given as -3.999%.

`O=C(c1ccccn1)N1CCc2ncnc(N3CCOCC3)c2CC1`: the “Percent Effect” value amounted to -1.06%.

For `Cc1ccc(CNC2CCc3[nH]c(=O)ccc3C2)cc1C.O=C(O)C(F)(F)F` (centres undefined), the “Percent Effect” value was determined as 104.8%.

For the compound `O=C(CN1CCOCC1)N1CCC2(CCCN(C3CCOCC3)C2=O)C1` (centres undefined), the “Percent Effect” value was 102.1%.

Regarding `Cc1cc(C[C@@H]2COC[C@@H]2NC(=O)CN2CCc3ccccc3C2)on1`, the “Percent Effect” value was -17.37%.
